Consider nine compounds from PubChem BioAssay (NCI).

About 83,000 compounds went through this panel and 20% of them were active in at least one assay; those are over-represented in the sample as a whole.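 Treatment: one concentration, 48 hours, 96-well format. Scoring: percent growth, with anything below 10 considered active.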 A number with no mark means an inactive call. Active and inactive are the calls of the source.

Some test systems named below: SR leukemia; RPMI-8226 leukemia; OVCAR-8 ovarian; OVCAR-5 ovarian; OVCAR-4 ovarian; SK-OV-3 ovarian; IGROV1 ovarian; OVCAR-3 ovarian; HS 578T breast; NCI/ADR-RES ovarian; T-47D breast; BT-549 breast; MDA-MB-435 melanoma; SW-620 colon; MCF7 breast; HCT-116 colon; HCC-2998 colon; KM12 colon.
Assay in all cases: NCI-60 one-dose screen, 48 h (100 = growth as untreated, 0 = no growth, -100 = all killed)
Holding throughout (conditions): 10 µM unless noted

Turning to `COc1cc2c(/C=C3\C(=O)Nc4ccc(Br)cc43)c(Cl)n(C)c2cc1C`, the growth in the assay on SR leukemia was 0.77% (active); in the assay with RPMI-8226 leukemia, 0.149% (active); with OVCAR-8 ovarian it was 17.8%; in the assay on OVCAR-5 ovarian, 13.4%; in the assay on OVCAR-4 ovarian, 45.6%; in the assay on SK-OV-3 ovarian, 24.7%. The growth is -10.2% (active) in the assay with IGROV1 ovarian; -23.5% (active) with OVCAR-3 ovarian; 40.2% with HS 578T breast; -17.7% (active) with NCI/ADR-RES ovarian; 64.4% in the assay with T-47D breast; 35.1% with BT-549 breast. The growth in the assay on MDA-MB-435 melanoma is 7.32% (active); in the assay with SW-620 colon, 31.9%; in the assay with MCF7 breast, 23.9%; in the assay with HCT-116 colon it was 5.1% (active); with HCC-2998 colon, -39.4% (active); in the assay with KM12 colon it was -21.5% (active).
`COC(=O)C(N)CC(C)C` (stereo unspecified): the growth in the assay on SR leukemia was 86.4%; in the assay on RPMI-8226 leukemia, 99.2%; with OVCAR-8 ovarian it was 101%; with OVCAR-5 ovarian, 108%; in the assay with OVCAR-4 ovarian, 111%; in the assay on SK-OV-3 ovarian, 111%. In addition, the growth is 115% with IGROV1 ovarian; 109% in the assay on OVCAR-3 ovarian; 111% with HS 578T breast; 106% with NCI/ADR-RES ovarian; 92% with T-47D breast; 97.9% in the assay on BT-549 breast. In addition, the growth in the assay on MDA-MB-435 melanoma was 106%; in the assay with SW-620 colon, 103%; in the assay on MCF7 breast it was 98.3%; in the assay with HCT-116 colon it was 93.5%; in the assay with HCC-2998 colon, 111%; in the assay with KM12 colon, 93.8%.
For `CC(=O)NCCN`, the growth in the assay with SR leukemia was 97%; with RPMI-8226 leukemia, 105%; in the assay with OVCAR-8 ovarian it was 93.4%; in the assay on OVCAR-5 ovarian, 102%; with OVCAR-4 ovarian it was 115%; in the assay with SK-OV-3 ovarian, 116%. The growth is 111% in the assay on IGROV1 ovarian; 113% with OVCAR-3 ovarian; 103% with HS 578T breast; 113% in the assay with NCI/ADR-RES ovarian; 97.5% with T-47D breast; 102% in the assay with BT-549 breast. The growth is 107% in the assay on MDA-MB-435 melanoma; 107% with SW-620 colon; 104% in the assay with MCF7 breast; 102% in the assay with HCT-116 colon; 97.4% in the assay with HCC-2998 colon; 113% in the assay on KM12 colon.
Take `Nc1cc(N)c2nc(NCCc3ccc(Cl)c(Cl)c3)cnc2c1`: the growth was -69.7% (active) with SR leukemia; -48.9% (active) with RPMI-8226 leukemia; 32.6% with OVCAR-8 ovarian; 31% with OVCAR-5 ovarian; -96.7% (active) with OVCAR-4 ovarian; 88.8% with SK-OV-3 ovarian. The growth in the assay with IGROV1 ovarian was 21.3%; with OVCAR-3 ovarian, -43.4% (active); with HS 578T breast it was 62.1%; in the assay on NCI/ADR-RES ovarian, 89.6%; with T-47D breast, -27.2% (active); in the assay with BT-549 breast, 96.6%. Also, the growth was -50% (active) in the assay with MDA-MB-435 melanoma; 51.3% with SW-620 colon; -43.5% (active) in the assay with MCF7 breast; -42.5% (active) in the assay with HCT-116 colon; 44.7% with HCC-2998 colon; 35.6% in the assay with KM12 colon.
Regarding `CCCCCCCCCCC(C[N+](C)(C)C/C=C/c1ccccc1)C(O)c1ccccc1` (stereo unspecified), the growth in the assay with SR leukemia is -46.2% (active); with RPMI-8226 leukemia, -50.8% (active); with OVCAR-8 ovarian, 20.5%; in the assay with OVCAR-5 ovarian it was 42.6%; in the assay on OVCAR-4 ovarian, 8.79% (active); in the assay with SK-OV-3 ovarian, 53.1%. For the same compound, the growth in the assay with IGROV1 ovarian was -70.9% (active); in the assay on OVCAR-3 ovarian, -50.7% (active); in the assay on HS 578T breast it was 49%; with NCI/ADR-RES ovarian it was 97.6%; in the assay with T-47D breast, 10.3%; in the assay with BT-549 breast, -6.83% (active). Further, the growth in the assay with MDA-MB-435 melanoma is -66% (active); in the assay with SW-620 colon it was 2.5% (active); in the assay with MCF7 breast it was -66.9% (active); in the assay on HCT-116 colon it was -87.7% (active); with HCC-2998 colon, 7.77% (active); in the assay with KM12 colon, -97.5% (active).
As to `[N-]=[N+]=Nc1ncc(-c2ccc(C(F)(F)F)cc2)c(NC2CCCCCC2)n1`, the growth with SR leukemia is -21.8% [100 µM] (active); with RPMI-8226 leukemia it was -21% [100 µM] (active); in the assay with OVCAR-8 ovarian, 37.2% [100 µM]; in the assay on OVCAR-5 ovarian, 65% [100 µM]; in the assay on OVCAR-4 ovarian, 28.9% [100 µM]; in the assay with SK-OV-3 ovarian, 71.6% [100 µM]. The growth with IGROV1 ovarian was 36.3% [100 µM]; in the assay with OVCAR-3 ovarian it was 7.63% [100 µM] (active); in the assay with HS 578T breast it was 52.3% [100 µM]; with NCI/ADR-RES ovarian, 43.7% [100 µM]; with T-47D breast, 21.3% [100 µM]; with BT-549 breast, 45.4% [100 µM]. Also, the growth with MDA-MB-435 melanoma is 19.1% [100 µM]; with SW-620 colon it was 27.2% [100 µM]; with MCF7 breast, 16.3% [100 µM]; in the assay with HCT-116 colon, 16% [100 µM]; in the assay with HCC-2998 colon it was 39.7% [100 µM].
Regarding `CCCNC(=O)Oc1ccc(/C(=C(/C)Cc2ccc(OC)cc2)c2ccc(OCCN3CCCC3)cc2)cc1`, the growth is -20.2% (active) in the assay on SR leukemia; 49.5% with RPMI-8226 leukemia; 79.5% in the assay with OVCAR-8 ovarian; 88.4% with OVCAR-5 ovarian; 61.5% in the assay with OVCAR-4 ovarian; 81.3% in the assay on SK-OV-3 ovarian. Also, the growth in the assay with IGROV1 ovarian is 81.9%; with OVCAR-3 ovarian, 83.6%; with HS 578T breast, 58.3%; in the assay on NCI/ADR-RES ovarian, 75.9%; in the assay on T-47D breast, 37%; in the assay with BT-549 breast, 82.7%. The growth in the assay on MDA-MB-435 melanoma was 65.8%; in the assay with SW-620 colon, 77.7%; in the assay on MCF7 breast, 25.3%; with HCT-116 colon it was 48.8%; in the assay on HCC-2998 colon, 62.5%; with KM12 colon, 78.7%.
As to `N=C(N)c1ccc(-c2ccc(-c3ccc(F)cc3)s2)cc1`, the growth was -24.2% (active) in the assay with SR leukemia; -55.5% (active) with RPMI-8226 leukemia; -28.4% (active) in the assay with OVCAR-8 ovarian; -87.4% (active) in the assay with OVCAR-5 ovarian; -70.8% (active) with OVCAR-4 ovarian; -80% (active) in the assay on SK-OV-3 ovarian. The growth was -69.8% (active) in the assay on IGROV1 ovarian; -92.4% (active) with OVCAR-3 ovarian; -59.4% (active) with HS 578T breast; -77.1% (active) in the assay with NCI/ADR-RES ovarian; -57.5% (active) with T-47D breast; -19.9% (active) with BT-549 breast. The growth was -99.2% (active) with MDA-MB-435 melanoma; -87.9% (active) in the assay with SW-620 colon; -83.5% (active) with MCF7 breast; -83.3% (active) in the assay with HCT-116 colon; -77.5% (active) with HCC-2998 colon; -87.3% (active) in the assay with KM12 colon.
Consider `c1cc(C2CCCCC2)ccc1OCCCCCCN1CCNCC1`, for which the growth was -4.39% (active) with SR leukemia; -31% (active) in the assay on RPMI-8226 leukemia; 48% in the assay on OVCAR-8 ovarian; 41.3% with OVCAR-5 ovarian; 41.6% in the assay with OVCAR-4 ovarian; 83.8% with SK-OV-3 ovarian. Further, the growth in the assay on IGROV1 ovarian was 8.79% (active); in the assay on OVCAR-3 ovarian, 40.5%; in the assay on HS 578T breast, 51.9%; with NCI/ADR-RES ovarian it was 54.1%; with T-47D breast, 22.8%; in the assay on BT-549 breast it was 83%. In addition, the growth is 42.1% in the assay on MDA-MB-435 melanoma; -37.7% (active) in the assay on SW-620 colon; -31.3% (active) with MCF7 breast; -61.7% (active) in the assay with HCT-116 colon; 12.9% with HCC-2998 colon; 6.42% (active) in the assay on KM12 colon.
